# Bioassay records: PubChem, Broad Institute
# The sample as a whole holds a higher share of hits than the screen did.
# T cruzi growth-1: blocks T. cruzi growth in NIH3T3 culture | T. cruzi beta-gal in NIH3T3, GalScreen luminescence, 90 h | 77,000 tested, 5.9% active | AID 624255 | inhibition, % at 8.34 µM;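 active = mean inhibition above about 93%, with at least 55% of replicates each passing it, limit read from the data, passing the limit was not always enough; inconclusive = only one of those two conditions holds; inactive = neither condition holds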
# C diff growth: C. difficile growth inhibition | 86,000 tested, 0.25% active | Clostridium difficile clinical isolate growth, OD600, 24 h; active compounds read low | growth activity, negative = inhibition, % at 16 µg/mL (by protocol);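 active = mean growth activity at or below -80% and every replicate also at or below -80%; inconclusive = mean at or below -80% but some replicate above -80%; inactive = mean growth activity above -80%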;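 note: 0% = DMSO wells and -100% = levofloxacin 16 µg/mL wells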
# T cruzi growth-2: Trypanosoma cruzi proliferation inhibition; T. cruzi beta-gal in NIH3T3, GalScreen luminescence, 90 h; 5,600 tested, 72% active; inhibition, % at 8.35 µM; shares compounds with T cruzi growth-1;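 active = mean replicate inhibition above about 95% and at least 55% of replicates individually reaching it, limit read from the data; inconclusive = only one of the two criteria is met; inactive = neither criterion is met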
# T cruzi growth-3: inhibitors of T. cruzi proliferation; shares compounds with T cruzi growth-1; T. cruzi beta-gal in NIH3T3, GalScreen luminescence, 90 h; inhibition, % at 2.09 µM; 5,600 tested, 21% active; AID 651740;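 active = mean inhibition above about 95%, with at least 55% of replicates also reaching it, limit read from the data; inconclusive = meets just one of the two conditions; inactive = meets neither condition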;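 note: plate controls were neutral control median for no effect and positive control median for full effect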
# 3T3 cytotox: NIH/3T3 (mouse) viability loss; shares compounds with T cruzi growth-1; NIH/3T3 viability, CellTiter-Glo ATP luminescence, 90 h; cytotoxicity (signal decrease), % at 8.35 µM; 5,600 tested, 14% active;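 active = mean signal decrease across replicates above about 35% based on untreated-well scatter, with enough replicates individually passing, limit read from the data; inconclusive = no rule stated though some were filed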;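 note: 0% = median of neutral control wells and 100% = median of positive control wells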
# NIH3T3 tox 2: cytotoxicity in mouse NIH/3T3 fibroblasts; shares compounds with T cruzi growth-1; 5,600 tested, 56% active; inhibition, % at 24.9 µM; NIH/3T3 viability, CellTiter-Glo ATP luminescence, 90 h;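 active = mean loss of cell viability signal at or above a set limit, and enough replicates individually reaching it; inconclusive = meets only the mean limit or only the replicate share; inactive = meets neither condition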;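 note: 0% = median of neutral control wells and 100% = median of positive control wells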
# * = called active by the depositor; ? = inconclusive; . = no result given.
SMILES,T cruzi growth-1,C diff growth,T cruzi growth-2,T cruzi growth-3,3T3 cytotox,NIH3T3 tox 2
C[C@H](CO)N1C[C@H](C)[C@H](CN(C)Cc2ccc(F)cc2)Oc2ncc(/C=C/c3ccccc3)cc2C1=O,.,26,.,.,.,.
COc1ccc(NC(=O)Nc2ccc3c(c2)C(=O)N([C@@H](C)CO)C[C@@H](C)[C@H](CN(C)Cc2ccccc2)OCCCC[C@H](C)O3)cc1,100*,1,110*,42,9,35*
C[C@@H]1CN([C@@H](C)CO)C(=O)c2cc(NC(=O)Cc3ccccc3)ccc2O[C@H]1CN(C)Cc1ccc(-c2ccccc2)cc1,-11,-4,.,.,.,.
Cc1noc(C)c1NC(=O)N[C@H]1CC[C@@H](CCNC(=O)C2CCCCC2)O[C@@H]1CO,-32,3,.,.,.,.
CN(C)C(=O)C[C@@H]1C[C@H]2c3cc(NC(=O)c4ccc5c(c4)OCO5)ccc3O[C@H]2[C@@H](CO)O1,-18,-1,.,.,.,.
COCC(=O)Nc1ccc2c(c1)C(=O)N(C)C[C@@H](OC)[C@H](C)CN(Cc1ccncc1)[C@H](C)CO2,-43,.,.,.,.,.
O=C(CN1CCOCC1)N1CC[C@H]2[C@H](CO)Nc3ccc(-c4ccc(F)cc4)cc3[C@H]21,86,3,.,.,.,.
O=C(C[C@@H]1C[C@H]2c3cc(NC(=O)Nc4ccc(F)cc4)ccc3O[C@H]2[C@@H](CO)O1)NCC1CC1,-48,-4,.,.,.,.
O=C(NC1CCC1)[C@H]1[C@H](CO)[C@H]2Cn3c(cccc3=O)[C@H]2N1CCc1ccccc1,51,-12,.,.,.,.
O=C(C[C@@H]1CC[C@@H]2[C@H](COC[C@@H](O)CN2S(=O)(=O)c2ccccc2)O1)Nc1ccc(-c2ccccc2)cc1,104*,.,117*,72,17,20
C[C@@H]1CN([C@H](C)CO)C(=O)c2cc(NS(=O)(=O)c3ccc(F)cc3)ccc2O[C@@H]1CN(C)Cc1ccncc1,67,-5,.,.,.,.
COc1ccccc1NC(=O)N[C@H]1CC[C@H](CCn2cc(-c3ccccc3)nn2)O[C@@H]1CO,29,-3,.,.,.,.
C[C@@H]1CN([C@H](C)CO)S(=O)(=O)c2ccc(C3=CCCCC3)cc2O[C@@H]1CN(C)Cc1cccc(C(=O)O)c1,46,2,.,.,.,.
CN1c2ccc(-c3ccc(F)cc3)cc2[C@@H]2[C@@H](CCN2C(=O)Cc2cccnc2)[C@H]1CO,115*,-1,117*,103*,-9,3
COc1ccccc1C#Cc1ccc([C@@H]2[C@@H](CO)N3CCCCN(C(=O)C4CCC4)C[C@@H]23)cc1,82,14,.,.,.,.
CCC(=O)Nc1ccc2c(c1)C(=O)N(C)C[C@@H](OC)[C@H](C)CN(C(C)=O)[C@H](C)CO2,-29,1,.,.,.,.
C[C@@H]1CN([C@@H](C)CO)C(=O)c2cc(C3=CCCC3)cnc2O[C@@H]1CN(C)Cc1cccc(F)c1,?,6,110*,75,9,8
Cc1ccc(-c2ccc3c(c2)O[C@@H](CN(C)Cc2ccncc2)[C@H](C)CN([C@H](C)CO)S3(=O)=O)cc1,123*,-27,88,100*,98*,106*
C[C@@H]1CN([C@H](C)CO)C(=O)Cc2cc(NC(=O)Cc3ccccc3)ccc2O[C@H]1CN(C)Cc1ccncc1,.,3,.,.,.,.
CCS(=O)(=O)N1CCCCN2[C@H](CO)[C@H](c3ccc(C#Cc4ccccc4OC)cc3)[C@@H]2C1,112*,-2,106*,74,42*,51*
CC(C)NC(=O)Nc1ccc2c(c1)C(=O)N([C@@H](C)CO)C[C@@H](C)[C@H](CN(C)C(=O)Nc1ccc(C(F)(F)F)cc1)OCCCC[C@@H](C)O2,102*,0,102*,9,14,7
Cn1cnc(S(=O)(=O)N[C@H]2C=C[C@@H](CC(=O)NCC3CC3)O[C@H]2CO)c1,-43,.,.,.,.,.
C[C@@H]1CN([C@H](C)CO)C(=O)c2cc(C#Cc3cccc(F)c3)cnc2O[C@H]1CN(C)C(=O)c1ccccc1F,104*,-6,106*,44,43*,?
COc1ccc(C#Cc2ccc([C@H]3[C@@H](CO)N4CCCCN(C(=O)c5ccncc5)C[C@@H]34)cc2)cc1,116*,-20,104*,64,23,26
CN(C)CCCNC(=O)C[C@H]1CC[C@@H](NC(=O)Cc2cccnc2)[C@@H](CO)O1,41,.,.,.,.,.
SMILES,T cruzi growth-1,C diff growth,T cruzi growth-2,T cruzi growth-3,3T3 cytotox,NIH3T3 tox 2
C[C@@H]1CN([C@H](C)CO)C(=O)c2cccc(NC(=O)c3cnccn3)c2O[C@@H]1CN(C)S(=O)(=O)c1ccc(F)cc1,40,1,.,.,.,.
CCCNC(=O)N1C[C@H](C)[C@H](OC)CN(C)C(=O)c2cc(NC(=O)C3CCC3)ccc2OC[C@@H]1C,-6,.,.,.,.,.
CCc1cnc(N2[C@H](C#N)[C@@H](c3ccc(C4=CCCCC4)cc3)[C@@H]2CO)s1,86,13,.,.,.,.
CC(=O)N1CCCCN2[C@H](CO)[C@H](c3ccc(-c4ccccc4)cc3)[C@H]2C1,61,-14,.,.,.,.
CS(=O)(=O)N1CC(=O)N2[C@H](C1)[C@H](c1ccc(C#Cc3ccccc3)cc1)[C@@H]2CO,.,1,.,.,.,.
CN1[C@H](C(=O)NCc2ccccn2)[C@@H](CO)[C@@H]2Cn3c(ccc(-c4cccc(F)c4)c3=O)[C@@H]21,111*,-9,52,5,17,13
O=C(NC[C@@H]1N[C@@H](CO)[C@H]1c1ccc(C2=CCCC2)cc1)c1ccccc1,40,6,.,.,.,.
CN(C)CC(=O)N[C@@H]1C[C@@H]2O[C@@H](CO)CC[C@@H]2O[C@@H]1CCc1ccc(C#Cc2ccccc2)cc1,.,9,.,.,.,.
C[C@@H]1CN([C@@H](C)CO)S(=O)(=O)c2ccc(-c3ccccc3F)cc2O[C@H]1CN(C)Cc1ccncc1,116*,-4,88,97*,65*,101*
N#C[C@H]1[C@@H](c2ccc(C#CC3CCCCC3)cc2)[C@@H](CO)N1S(=O)(=O)c1ccccc1,88,-3,.,.,.,.
CN1c2ccc(-c3cccc(C#N)c3)cc2[C@@H]2[C@@H](CCN2C(=O)Cc2ccccn2)[C@@H]1CO,106*,-20,102*,51,-11,36*
CO[C@H](CN(C)S(=O)(=O)c1cccc(Cl)c1)[C@@H](C)CN([C@H](C)CO)S(=O)(=O)c1cccc(Cl)c1,118*,.,43,9,23,69*
C[C@H]1CN([C@@H](C)CO)S(=O)(=O)c2ccc(Br)cc2O[C@H]1CN(C)Cc1cccnc1,.,-1,.,.,.,.
C[C@H](NC(=O)C[C@@H]1CC[C@@H]2[C@H](COC[C@H](O)CN2Cc2ccc(C(F)(F)F)cc2)O1)c1ccccc1,168*,24,79,6,-3,23
